Experimental data reported in ChEMBL document CHEMBL5308504, “Tm Shift (DSF) assay results for EUbOPEN Chemogenomics Library” (2023).
“And” between values parts separate entries of the source, which are not always exact repeats. Equal values may be shown once.

Experiments:
Settings in all cases: Compound concentration 20.0 uM, Protein concentration 2.0 uM, Result type QC Liability
[1] = target: Tyrosine-protein kinase ABL1 (Homo sapiens) (UniProt P00519)
[2] = target: Cyclin-dependent kinase 2 (Homo sapiens) (UniProt P24941)
[3] = target: Casein kinase I isoform delta (Homo sapiens) (UniProt P48730)
[4] = target: Glycogen synthase kinase-3 beta (Homo sapiens) (UniProt P49841)
[5] = target: Mitogen-activated protein kinase 1 (Homo sapiens) (UniProt P28482)
[6] = target: T1, Aurora kinase A (Homo sapiens) (UniProt O14965)
T1 sequence (whole entry): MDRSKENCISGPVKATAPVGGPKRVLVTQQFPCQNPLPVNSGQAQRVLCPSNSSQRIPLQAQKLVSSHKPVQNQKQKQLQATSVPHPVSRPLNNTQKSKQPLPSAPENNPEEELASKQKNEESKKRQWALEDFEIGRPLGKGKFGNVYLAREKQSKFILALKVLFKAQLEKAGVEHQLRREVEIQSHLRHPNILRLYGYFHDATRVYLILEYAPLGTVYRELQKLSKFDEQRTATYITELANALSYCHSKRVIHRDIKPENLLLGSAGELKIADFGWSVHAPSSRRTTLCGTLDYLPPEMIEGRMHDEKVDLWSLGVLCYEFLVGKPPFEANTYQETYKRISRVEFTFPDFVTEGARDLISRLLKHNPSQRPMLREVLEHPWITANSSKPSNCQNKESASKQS

Chain of Mitogen-activated protein kinase 1 (Homo sapiens) (P28482 whole entry): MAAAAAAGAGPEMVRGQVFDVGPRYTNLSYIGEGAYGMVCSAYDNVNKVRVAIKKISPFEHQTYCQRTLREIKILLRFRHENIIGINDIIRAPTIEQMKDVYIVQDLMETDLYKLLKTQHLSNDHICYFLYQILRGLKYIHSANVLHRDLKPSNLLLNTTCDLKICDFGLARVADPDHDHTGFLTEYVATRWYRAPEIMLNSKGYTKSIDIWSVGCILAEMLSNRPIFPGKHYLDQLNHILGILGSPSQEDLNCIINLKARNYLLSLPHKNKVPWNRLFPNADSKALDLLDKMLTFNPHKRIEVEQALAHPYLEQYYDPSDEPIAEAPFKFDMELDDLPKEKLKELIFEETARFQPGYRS
Chain of Glycogen synthase kinase-3 beta (Homo sapiens) (P49841 whole entry, looked up): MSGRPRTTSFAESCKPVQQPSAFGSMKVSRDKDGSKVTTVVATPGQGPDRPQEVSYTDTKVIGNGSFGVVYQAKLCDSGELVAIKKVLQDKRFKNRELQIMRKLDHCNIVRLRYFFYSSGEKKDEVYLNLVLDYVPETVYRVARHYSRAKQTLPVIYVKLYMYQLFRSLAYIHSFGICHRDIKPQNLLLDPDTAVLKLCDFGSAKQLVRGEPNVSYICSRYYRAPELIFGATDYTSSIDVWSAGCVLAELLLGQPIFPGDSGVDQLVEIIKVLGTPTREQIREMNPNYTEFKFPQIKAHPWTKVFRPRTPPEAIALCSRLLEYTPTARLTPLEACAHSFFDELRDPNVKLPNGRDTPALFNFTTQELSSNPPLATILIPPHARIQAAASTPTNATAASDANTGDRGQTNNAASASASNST
Chain of Tyrosine-protein kinase ABL1 (Homo sapiens) (P00519 whole entry): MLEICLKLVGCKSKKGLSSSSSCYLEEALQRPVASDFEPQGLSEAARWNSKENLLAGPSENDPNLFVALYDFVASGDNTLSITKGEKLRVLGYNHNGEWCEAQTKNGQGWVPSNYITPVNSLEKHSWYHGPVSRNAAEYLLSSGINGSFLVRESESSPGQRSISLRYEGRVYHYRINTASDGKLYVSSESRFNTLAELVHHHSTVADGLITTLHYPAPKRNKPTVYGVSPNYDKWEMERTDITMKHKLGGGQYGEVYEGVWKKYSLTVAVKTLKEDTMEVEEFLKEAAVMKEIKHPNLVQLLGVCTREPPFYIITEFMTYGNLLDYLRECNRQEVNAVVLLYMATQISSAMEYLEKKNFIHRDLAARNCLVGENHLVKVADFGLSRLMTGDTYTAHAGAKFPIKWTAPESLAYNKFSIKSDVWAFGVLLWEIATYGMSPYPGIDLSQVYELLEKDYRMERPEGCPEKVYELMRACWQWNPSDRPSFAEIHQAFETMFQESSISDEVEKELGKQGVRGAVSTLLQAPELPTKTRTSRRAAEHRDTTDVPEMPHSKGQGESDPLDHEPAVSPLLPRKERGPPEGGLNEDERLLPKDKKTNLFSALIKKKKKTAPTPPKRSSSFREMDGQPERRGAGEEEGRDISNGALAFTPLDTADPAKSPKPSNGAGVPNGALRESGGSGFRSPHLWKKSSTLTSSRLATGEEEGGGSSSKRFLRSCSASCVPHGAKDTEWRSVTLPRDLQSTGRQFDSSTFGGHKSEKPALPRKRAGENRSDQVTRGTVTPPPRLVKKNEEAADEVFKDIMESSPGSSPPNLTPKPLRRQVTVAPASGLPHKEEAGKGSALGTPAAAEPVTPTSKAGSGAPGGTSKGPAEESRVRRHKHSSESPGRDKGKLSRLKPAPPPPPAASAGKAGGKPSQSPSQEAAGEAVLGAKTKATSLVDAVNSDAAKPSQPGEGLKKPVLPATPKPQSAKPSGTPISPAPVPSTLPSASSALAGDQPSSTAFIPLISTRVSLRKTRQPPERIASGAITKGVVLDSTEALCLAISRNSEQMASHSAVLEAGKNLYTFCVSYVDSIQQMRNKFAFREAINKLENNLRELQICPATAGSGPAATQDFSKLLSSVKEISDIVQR
Chain of Casein kinase I isoform delta (Homo sapiens) (P48730 whole entry, looked up, canonical isoform): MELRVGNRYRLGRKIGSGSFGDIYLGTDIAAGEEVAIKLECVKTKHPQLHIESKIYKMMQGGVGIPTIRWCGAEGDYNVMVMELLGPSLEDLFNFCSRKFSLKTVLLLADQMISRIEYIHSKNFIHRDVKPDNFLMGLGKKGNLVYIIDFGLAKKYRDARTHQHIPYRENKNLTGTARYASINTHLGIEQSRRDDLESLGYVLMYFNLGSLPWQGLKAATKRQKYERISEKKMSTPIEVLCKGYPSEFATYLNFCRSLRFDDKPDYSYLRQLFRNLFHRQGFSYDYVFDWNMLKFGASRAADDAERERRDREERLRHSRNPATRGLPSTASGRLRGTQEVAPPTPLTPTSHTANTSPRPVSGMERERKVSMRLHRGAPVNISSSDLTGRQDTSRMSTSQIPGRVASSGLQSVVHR

Row | SMILES | ΔTm [1] | ΔTm [2] | ΔTm [3] | ΔTm [4] | ΔTm [5] | ΔTm [6]
1 | CN(C)C(=O)Cn1cc(-c2ccc(-c3cncc4ccccc34)cc2)cn1 | 3.4 °C | 0.46 °C | 1.89 °C | 0.72 °C | -0.64 °C | 2.96 °C
2 | CC(=O)O[C@H]1C(=O)[C@@]2(C)[C@H]([C@H](OC(=O)c3ccccc3)[C@]3(O)C[C@H](OC(=O)[C@H](O)[C@@H](NC(=O)c4ccccc4)c4ccccc4)C(C)=C1C3(C)C)[C@]1(OC(C)=O)CO[C@@H]1C[C@@H]2O | 0.38 °C | 0.99 °C | -0.22 °C | -0.02 °C | 0.57 °C | -0.14 °C
3 | CCOC(=O)N1CCC(CN(Cc2ccc(Cl)cc2)Cc2ccc([N+](=O)[O-])s2)C1 (configuration not stated) | 0.47 °C | 0.83 °C | 1.17 °C | -0.64 °C | 0.21 °C | -0.41 °C
4 | CN(C)CCC[C@@]1(c2ccc(F)cc2)OCc2cc(C#N)ccc21 | 0.61 °C | 0.64 °C | -0.32 °C | -0.03 °C | 0.7 °C | -0.23 °C
5 | Nc1nccc(-c2c(-c3ccc(F)cc3)ncn2C2CCN(Cc3ccon3)CC2)n1 | 0.7 °C | 0.23 °C | 10.1 °C | 6.87 °C | 0.36 °C | -0.88 °C
6 | CN[C@@H](C)C(=O)N[C@H](C(=O)N1CCC[C@H]1C(=O)N[C@H]1c2ccccc2C[C@H]1OCC#CC#CCO[C@@H]1Cc2ccccc2[C@@H]1NC(=O)[C@@H]1CCCN1C(=O)[C@@H](NC(=O)[C@H](C)NC)C1CCCCC1)C1CCCCC1 | 0.18 °C | -0.48 °C | 0.49 °C | -1.17 °C | 0.11 °C | -1.88 °C
7 | CC(C)c1cnc(NC(=O)Cc2ccccc2)s1 | 1.04 °C | 4.66 °C | 2.55 °C | 3.64 °C | 0.91 °C | -0.53 °C
8 | CCn1c(-c2nonc2N)nc2ccccc21 | 0.33 °C | 0.64 °C | 0.5 °C | 4.22 °C | 0.41 °C | 1.84 °C
9 | O=C(Nc1cccc(C(F)(F)F)c1)c1cccc(-n2cc(-c3ccco3)nn2)c1 | 0.46 °C | 0.62 °C | -5.13 °C | -7.24 °C | -10.6 °C | -2.64 °C
10 | Cc1cc2c(ncn2C2(C)CN(C(=O)c3ccn(CC4CCN([C@H]5C=CCCCC5)CC4)c3)C2)c(N)n1 | 0.14 °C | 1.09 °C | -0.14 °C | -0.26 °C | 0.62 °C | -1 °C
11 | CCCCC(C)(O)C/C=C/[C@H]1[C@H](O)CC(=O)[C@@H]1CCCCCCC(=O)O (some centres not stated) | 0.39 °C | 0.57 °C | -0.02 °C | 0.33 °C | -0.33 °C | -0.31 °C
12 | CN1C(=O)Cc2ccc(-c3ccc(C[C@@H](C#N)NC(=O)[C@@H]4N[C@H]5CC[C@@H]4C5)c(F)c3)cc21 | -0.52 °C | 0.33 °C | 0.17 °C | -0.31 °C | -0.2 °C | -0.07 °C
13 | C[C@@H]1CN(CC(=O)N2CC(C)(C)c3nc(CO)c(Cc4ccc(F)cc4)cc32)[C@@H](CN2CCOC[C@H]2C)CN1 | 0.35 °C | 0.82 °C | -0.16 °C | -0.02 °C | 0.01 °C | -0.39 °C
14 | Nc1ncnc2c1ccn2[C@@H]1O[C@H]([C@@H](O)c2ccccc2)[C@@H](O)[C@H]1O | 0.21 °C | 0.7 °C | 0.65 °C | -0.88 °C | 0.25 °C | -1.22 °C
15 | Cc1c(CN2CCC3(CC2)CN(c2ncnc4sc(CC(F)(F)F)cc24)C3)ccc2c1cc(C#N)n2CC(N)=O | 0.27 °C | -0.01 °C | 0.92 °C | 0.64 °C | 0.12 °C | 0.16 °C
16 | CN(C)C(=O)Cn1cc(-c2nc([C@@](C)(c3ccc(-c4cnc(N)nc4)cc3)C3CC3)no2)cn1 | 1.32 °C | 0.32 °C | 0.5 °C | -0.36 °C | 0.32 °C | 2.6 °C
17 | CCn1c(CNC(=O)c2ncc(C)nc2N)[n+](CC)c2ccc(C(=O)N(C)CCN(C)C)cc21 | 0.1 °C | 0.39 °C | 0.2 °C | -0.02 °C | 0.08 °C | -0.29 °C
18 | CN1CCN(c2ccnc(NCCc3ccccc3)n2)CC1 | 0.08 °C | 0.11 °C | 0.22 °C | -0.49 °C | 0.69 °C | -0.92 °C
19 | CC(C)(C)c1cnc(CSc2cnc(NC(=O)C3CCN(CC(=O)NCCOCCOCCOCCNc4cccc5c4C(=O)N(C4CCC(=O)NC4=O)C5=O)CC3)s2)o1 (configuration not stated) | -2.84 °C | 9.12 °C | 0 °C | 10.8 °C | 0.99 °C | 7.5 °C
20 | C[S+](C)[O-] | 0 °C (2×) and 0.21 °C | 0 °C (2×) and 0.78 °C | 0 °C (2×) and 0.01 °C | 0 °C (2×) and -0.51 °C | 0 °C (2×) and 0.53 °C | 0 °C (2×) and 0.05 °C
21 | CN1CCN(C(=O)c2ccc3cc2OCCOCCNc2ccn4ncc-3c4n2)CC1 | 1.92 °C | 0.81 °C | 0.3 °C | 0 °C | 0.5 °C | 3.85 °C
22 | Cc1cc(SCc2sc(-c3ccc(C(F)(F)F)cc3)nc2C)ccc1OCC(=O)O | 0 °C | 0.3 °C | 1.18 °C | -1.11 °C | 0.57 °C | -2.58 °C
